# Key:
# Test in all cases: DAPPL (digital affinity profiling via proximity ligation, sequencing); 10 mM Tris-HCl pH 7.5, 50 mM NaCl, 1 mM DTT, 4% glycerol, room temperature, 30 min; GST-TFs on glutathione beads, 16-mer random dsDNA library, 0.1% formaldehyde crosslink after washing; high values mean tight binding
# Details in all cases: protein: recombinant; tags: N-terminal GST; dsDNA, one strand shown
# [1] = target: T1, ELK1 (Homo sapiens, UniProt P19419 1-428)
# T1 sequence: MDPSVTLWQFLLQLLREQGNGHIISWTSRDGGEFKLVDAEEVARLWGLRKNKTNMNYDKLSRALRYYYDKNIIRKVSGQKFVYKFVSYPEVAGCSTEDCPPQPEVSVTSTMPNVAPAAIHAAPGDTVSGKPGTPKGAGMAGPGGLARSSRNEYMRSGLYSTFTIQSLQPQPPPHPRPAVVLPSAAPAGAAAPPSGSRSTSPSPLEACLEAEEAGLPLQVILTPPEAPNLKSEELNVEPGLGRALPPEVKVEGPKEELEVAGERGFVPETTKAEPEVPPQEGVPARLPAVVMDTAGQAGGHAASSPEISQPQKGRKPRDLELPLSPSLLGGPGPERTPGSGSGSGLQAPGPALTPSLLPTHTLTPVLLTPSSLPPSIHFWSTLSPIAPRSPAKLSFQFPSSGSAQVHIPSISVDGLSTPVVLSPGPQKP
# In short: (§1)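 A tag-only sample was pooled with DNA-barcoded human transcription factors that had been expressed in yeast as GST fusions and captured on glutathione beads. The pools were incubated for 30 min at room temperature with 200 nmole of a random double-stranded 16-mer DNA library in Tris/NaCl/DTT/glycerol buffer, then washed, crosslinked with 0.1% formaldehyde, proximity-ligated (BsaI/T4 ligase, 1 h, 37 °C), PCR-amplified and sequenced on an Illumina NextSeq500. Binding signal is each hexamer's read frequency for a factor divided by its frequency for the tag-only sample.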
# [2] = target: T2, GABPA (Homo sapiens, UniProt Q06546 1-454)
# T2 sequence: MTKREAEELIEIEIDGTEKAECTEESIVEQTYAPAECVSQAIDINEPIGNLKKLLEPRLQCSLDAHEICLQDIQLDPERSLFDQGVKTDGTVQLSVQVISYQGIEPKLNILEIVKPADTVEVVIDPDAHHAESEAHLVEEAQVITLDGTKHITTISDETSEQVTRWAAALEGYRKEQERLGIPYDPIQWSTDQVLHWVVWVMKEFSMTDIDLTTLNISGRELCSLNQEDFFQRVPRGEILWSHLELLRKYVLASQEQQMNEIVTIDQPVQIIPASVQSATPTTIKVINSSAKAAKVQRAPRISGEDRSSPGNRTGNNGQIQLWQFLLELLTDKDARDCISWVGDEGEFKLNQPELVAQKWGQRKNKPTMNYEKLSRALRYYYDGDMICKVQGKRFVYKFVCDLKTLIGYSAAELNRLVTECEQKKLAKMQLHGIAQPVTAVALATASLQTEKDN
# In short: as §1
# [3] = target: T3, ERG (Homo sapiens, UniProt P11308 1-479)
# T3 sequence: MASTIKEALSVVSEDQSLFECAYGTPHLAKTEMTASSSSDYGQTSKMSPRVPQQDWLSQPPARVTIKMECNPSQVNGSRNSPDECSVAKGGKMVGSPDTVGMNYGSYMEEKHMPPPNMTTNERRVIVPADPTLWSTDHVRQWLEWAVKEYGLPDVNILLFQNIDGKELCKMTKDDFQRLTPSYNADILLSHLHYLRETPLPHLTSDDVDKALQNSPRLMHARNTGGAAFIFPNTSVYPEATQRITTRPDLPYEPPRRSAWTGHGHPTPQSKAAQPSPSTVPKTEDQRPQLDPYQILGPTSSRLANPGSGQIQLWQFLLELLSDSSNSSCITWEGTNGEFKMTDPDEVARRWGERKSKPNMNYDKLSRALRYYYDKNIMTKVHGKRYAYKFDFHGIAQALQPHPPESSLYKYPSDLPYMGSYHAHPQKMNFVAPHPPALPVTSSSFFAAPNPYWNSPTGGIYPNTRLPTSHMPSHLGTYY
# In short: as §1
# [4] = target: ELF1 (Homo sapiens, UniProt P32519 1-619)
# ELF1, sequence (P32519 whole entry): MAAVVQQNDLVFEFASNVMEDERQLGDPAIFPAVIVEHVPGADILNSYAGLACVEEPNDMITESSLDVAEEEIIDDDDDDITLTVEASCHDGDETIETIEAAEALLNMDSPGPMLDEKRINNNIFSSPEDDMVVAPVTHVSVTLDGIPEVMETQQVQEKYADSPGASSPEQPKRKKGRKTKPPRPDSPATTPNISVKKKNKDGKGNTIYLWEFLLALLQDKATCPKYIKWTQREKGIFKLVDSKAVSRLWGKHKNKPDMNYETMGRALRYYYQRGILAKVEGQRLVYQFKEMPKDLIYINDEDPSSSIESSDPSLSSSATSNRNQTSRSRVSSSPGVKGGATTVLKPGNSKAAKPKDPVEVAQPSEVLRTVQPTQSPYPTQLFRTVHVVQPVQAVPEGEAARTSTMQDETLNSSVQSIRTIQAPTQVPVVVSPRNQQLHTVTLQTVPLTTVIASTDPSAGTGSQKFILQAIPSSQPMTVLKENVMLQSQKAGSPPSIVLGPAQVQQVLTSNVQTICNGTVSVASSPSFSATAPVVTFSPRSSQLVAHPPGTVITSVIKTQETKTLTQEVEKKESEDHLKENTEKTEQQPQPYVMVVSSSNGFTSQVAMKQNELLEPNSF
# In short: as §1
# [5] = target: T4, EHF (Homo sapiens, UniProt Q9NZC4 1-300)
# T4 sequence: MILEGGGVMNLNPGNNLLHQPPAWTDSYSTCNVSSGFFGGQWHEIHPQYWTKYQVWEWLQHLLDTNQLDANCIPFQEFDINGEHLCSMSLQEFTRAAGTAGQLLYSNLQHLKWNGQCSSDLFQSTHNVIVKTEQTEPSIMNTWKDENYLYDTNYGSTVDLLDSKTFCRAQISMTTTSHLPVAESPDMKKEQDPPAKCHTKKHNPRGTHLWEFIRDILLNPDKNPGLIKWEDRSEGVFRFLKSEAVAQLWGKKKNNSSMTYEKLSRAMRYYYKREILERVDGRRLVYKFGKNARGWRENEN
# In short: as §1
# [6] = target: SPIB (Homo sapiens, UniProt Q01892 1-262)
# SPIB, sequence (Q01892 whole entry): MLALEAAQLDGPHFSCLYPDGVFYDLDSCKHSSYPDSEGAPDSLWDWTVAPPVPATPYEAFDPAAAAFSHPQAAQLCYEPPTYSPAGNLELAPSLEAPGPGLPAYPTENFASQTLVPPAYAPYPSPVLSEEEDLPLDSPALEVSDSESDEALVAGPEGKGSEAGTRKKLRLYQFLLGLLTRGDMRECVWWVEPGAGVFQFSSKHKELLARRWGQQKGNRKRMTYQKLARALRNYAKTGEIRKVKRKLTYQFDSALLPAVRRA
# In short: as §1
# [7] = target: T5, FEV (Homo sapiens, UniProt Q99581 1-238)
# T5 sequence: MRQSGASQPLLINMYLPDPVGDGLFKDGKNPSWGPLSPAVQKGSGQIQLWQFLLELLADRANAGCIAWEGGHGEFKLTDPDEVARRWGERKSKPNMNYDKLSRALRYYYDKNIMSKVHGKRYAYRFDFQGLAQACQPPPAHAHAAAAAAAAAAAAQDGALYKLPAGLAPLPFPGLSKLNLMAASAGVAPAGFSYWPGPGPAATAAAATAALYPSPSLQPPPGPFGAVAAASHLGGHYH
# In short: as §1
# [8] = target: ETV5 (Homo sapiens, UniProt P41161 1-510)
# ETV5, sequence (P41161 whole entry): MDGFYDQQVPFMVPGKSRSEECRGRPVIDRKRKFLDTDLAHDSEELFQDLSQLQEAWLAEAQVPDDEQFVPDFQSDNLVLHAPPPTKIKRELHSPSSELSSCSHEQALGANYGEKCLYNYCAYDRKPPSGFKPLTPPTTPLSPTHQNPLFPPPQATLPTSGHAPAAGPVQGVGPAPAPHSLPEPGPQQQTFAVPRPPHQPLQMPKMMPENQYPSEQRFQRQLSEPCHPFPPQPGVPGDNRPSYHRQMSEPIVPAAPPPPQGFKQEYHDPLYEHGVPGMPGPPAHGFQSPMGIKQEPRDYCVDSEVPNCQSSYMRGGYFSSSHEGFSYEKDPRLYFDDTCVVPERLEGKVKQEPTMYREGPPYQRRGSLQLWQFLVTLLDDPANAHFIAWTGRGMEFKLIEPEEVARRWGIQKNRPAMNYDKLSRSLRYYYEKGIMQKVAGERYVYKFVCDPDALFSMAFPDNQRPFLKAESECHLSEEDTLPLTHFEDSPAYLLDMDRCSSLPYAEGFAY
# In short: as §1
# [9] = target: ELF4 (Homo sapiens, UniProt Q99607 1-663)
# ELF4, sequence (Q99607 whole entry): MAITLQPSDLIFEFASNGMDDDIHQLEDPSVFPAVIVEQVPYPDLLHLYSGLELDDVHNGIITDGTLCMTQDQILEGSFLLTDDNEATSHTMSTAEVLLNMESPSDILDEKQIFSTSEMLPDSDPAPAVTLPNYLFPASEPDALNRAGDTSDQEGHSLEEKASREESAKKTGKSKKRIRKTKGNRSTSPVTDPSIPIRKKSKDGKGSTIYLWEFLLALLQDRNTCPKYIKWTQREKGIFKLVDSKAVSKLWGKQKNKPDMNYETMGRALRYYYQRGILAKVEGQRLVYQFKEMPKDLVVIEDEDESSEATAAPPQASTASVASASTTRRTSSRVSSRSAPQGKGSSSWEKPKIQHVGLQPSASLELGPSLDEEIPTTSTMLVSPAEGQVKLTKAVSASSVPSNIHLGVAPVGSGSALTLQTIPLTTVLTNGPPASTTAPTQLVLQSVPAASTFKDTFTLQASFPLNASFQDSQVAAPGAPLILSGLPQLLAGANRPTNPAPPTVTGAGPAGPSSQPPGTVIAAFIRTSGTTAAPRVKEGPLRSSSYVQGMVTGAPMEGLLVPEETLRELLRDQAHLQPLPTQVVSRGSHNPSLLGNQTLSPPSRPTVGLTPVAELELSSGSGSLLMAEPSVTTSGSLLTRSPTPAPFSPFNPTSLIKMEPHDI
# In short: as §1
# [10] = target: T6, ELK4 (Homo sapiens, UniProt P28324-2 1-405)
# T6 sequence: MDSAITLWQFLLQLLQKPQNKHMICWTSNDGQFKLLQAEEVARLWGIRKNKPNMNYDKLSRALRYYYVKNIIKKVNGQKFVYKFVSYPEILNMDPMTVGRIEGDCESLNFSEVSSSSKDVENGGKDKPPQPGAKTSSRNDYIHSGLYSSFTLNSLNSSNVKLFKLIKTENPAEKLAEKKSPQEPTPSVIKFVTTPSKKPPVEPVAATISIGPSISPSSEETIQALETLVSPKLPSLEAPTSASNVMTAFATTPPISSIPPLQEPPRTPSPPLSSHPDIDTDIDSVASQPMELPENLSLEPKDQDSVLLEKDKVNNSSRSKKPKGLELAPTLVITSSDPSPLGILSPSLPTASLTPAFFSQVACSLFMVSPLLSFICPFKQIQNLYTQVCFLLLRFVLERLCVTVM
# In short: as §1
# [11] = target: T7, ETV2 (Homo sapiens, UniProt O00321 1-342)
# T7 sequence: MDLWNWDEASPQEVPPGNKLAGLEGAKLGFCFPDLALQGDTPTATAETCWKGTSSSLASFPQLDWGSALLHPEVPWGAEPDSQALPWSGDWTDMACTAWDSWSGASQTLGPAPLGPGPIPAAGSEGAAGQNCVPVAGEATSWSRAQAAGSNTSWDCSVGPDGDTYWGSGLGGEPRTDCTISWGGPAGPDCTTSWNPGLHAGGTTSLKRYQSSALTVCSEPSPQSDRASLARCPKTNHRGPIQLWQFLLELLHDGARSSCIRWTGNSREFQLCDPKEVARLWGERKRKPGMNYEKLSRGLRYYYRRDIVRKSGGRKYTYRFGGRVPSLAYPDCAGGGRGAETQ
# In short: as §1
# [12] = target: ETV1 (Homo sapiens, UniProt P50549 1-477)
# ETV1, sequence (P50549 whole entry): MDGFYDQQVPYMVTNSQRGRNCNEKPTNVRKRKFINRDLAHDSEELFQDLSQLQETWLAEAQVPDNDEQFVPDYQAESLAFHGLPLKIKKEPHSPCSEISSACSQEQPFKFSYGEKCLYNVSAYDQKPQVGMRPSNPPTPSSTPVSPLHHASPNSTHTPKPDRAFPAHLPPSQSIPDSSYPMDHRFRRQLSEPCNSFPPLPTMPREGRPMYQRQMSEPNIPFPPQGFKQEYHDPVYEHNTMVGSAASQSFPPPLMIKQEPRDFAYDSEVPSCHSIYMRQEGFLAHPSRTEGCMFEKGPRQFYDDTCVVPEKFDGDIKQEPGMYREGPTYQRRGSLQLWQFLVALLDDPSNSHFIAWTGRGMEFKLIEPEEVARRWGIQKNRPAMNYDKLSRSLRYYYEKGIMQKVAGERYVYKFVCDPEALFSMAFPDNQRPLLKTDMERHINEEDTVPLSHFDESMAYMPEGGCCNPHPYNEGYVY
# In short: as §1
# [13] = target: T8, ERF (Homo sapiens, UniProt P50548 1-548)
# T8 sequence: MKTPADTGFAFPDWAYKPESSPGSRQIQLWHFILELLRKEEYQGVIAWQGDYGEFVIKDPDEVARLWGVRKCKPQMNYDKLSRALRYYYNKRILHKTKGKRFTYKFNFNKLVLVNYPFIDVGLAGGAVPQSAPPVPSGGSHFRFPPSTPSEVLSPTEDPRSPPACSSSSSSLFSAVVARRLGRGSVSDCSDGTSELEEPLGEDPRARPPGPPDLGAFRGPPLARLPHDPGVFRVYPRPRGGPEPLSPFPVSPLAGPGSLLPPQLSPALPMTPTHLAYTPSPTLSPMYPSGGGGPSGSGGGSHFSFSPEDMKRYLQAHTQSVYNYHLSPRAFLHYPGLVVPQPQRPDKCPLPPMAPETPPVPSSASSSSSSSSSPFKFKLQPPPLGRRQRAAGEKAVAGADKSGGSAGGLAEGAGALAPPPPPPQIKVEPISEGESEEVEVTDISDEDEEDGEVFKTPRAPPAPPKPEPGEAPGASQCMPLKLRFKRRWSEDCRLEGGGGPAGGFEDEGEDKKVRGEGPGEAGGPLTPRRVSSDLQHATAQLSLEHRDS
# In short: as §1
# [14] = target: T9, ETV3L (Homo sapiens, UniProt Q6ZN32 1-361)
# T9 sequence: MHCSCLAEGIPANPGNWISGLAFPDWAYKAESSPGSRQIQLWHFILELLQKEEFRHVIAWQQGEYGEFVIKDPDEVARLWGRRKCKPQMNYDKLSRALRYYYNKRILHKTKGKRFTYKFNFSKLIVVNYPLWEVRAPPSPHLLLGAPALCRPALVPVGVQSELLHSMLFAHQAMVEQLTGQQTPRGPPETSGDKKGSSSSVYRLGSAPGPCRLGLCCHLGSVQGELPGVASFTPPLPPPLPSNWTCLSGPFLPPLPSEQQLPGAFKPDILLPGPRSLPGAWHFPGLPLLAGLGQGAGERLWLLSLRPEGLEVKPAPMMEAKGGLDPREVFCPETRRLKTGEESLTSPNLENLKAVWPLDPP
# In short: as §1
# [15] = target: T10, ETS2 (Homo sapiens, UniProt P15036 1-469)
# T10 sequence: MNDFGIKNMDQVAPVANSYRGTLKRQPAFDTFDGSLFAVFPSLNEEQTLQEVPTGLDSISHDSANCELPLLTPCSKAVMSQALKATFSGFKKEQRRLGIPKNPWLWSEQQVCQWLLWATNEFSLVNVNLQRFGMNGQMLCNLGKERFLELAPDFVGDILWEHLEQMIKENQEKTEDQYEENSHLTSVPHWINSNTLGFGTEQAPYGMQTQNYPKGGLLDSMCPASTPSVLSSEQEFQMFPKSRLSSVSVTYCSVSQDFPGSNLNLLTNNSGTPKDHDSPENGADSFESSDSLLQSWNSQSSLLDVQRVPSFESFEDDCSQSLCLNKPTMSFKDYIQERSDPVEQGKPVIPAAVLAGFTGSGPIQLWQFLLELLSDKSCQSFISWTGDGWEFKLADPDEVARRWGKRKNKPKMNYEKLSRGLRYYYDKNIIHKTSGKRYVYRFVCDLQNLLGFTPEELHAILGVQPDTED
# In short: as §1
# [16] = target: T11, SPDEF (Homo sapiens, UniProt O95238 1-335)
# T11 sequence: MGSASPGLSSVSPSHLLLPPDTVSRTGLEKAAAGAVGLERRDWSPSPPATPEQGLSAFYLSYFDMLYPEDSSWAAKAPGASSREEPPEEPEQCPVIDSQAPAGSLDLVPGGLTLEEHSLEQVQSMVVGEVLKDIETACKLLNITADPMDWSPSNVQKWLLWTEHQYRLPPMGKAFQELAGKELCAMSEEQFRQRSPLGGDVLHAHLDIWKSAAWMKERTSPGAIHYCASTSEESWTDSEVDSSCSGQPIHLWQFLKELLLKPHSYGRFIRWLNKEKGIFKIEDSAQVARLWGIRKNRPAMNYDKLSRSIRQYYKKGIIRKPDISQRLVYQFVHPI
# In short: as §1
# [17] = target: T12, ETV7 (Homo sapiens, UniProt Q9Y603 1-341)
# T12 sequence: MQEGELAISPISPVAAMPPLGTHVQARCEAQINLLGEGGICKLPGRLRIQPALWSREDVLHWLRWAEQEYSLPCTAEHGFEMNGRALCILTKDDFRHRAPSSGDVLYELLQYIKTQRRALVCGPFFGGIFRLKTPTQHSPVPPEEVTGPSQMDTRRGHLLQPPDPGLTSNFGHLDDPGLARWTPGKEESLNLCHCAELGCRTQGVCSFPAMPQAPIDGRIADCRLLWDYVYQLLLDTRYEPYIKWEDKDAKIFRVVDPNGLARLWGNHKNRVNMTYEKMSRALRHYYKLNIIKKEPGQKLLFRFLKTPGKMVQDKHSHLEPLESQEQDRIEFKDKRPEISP
# In short: as §1
# [18] = target: T13, ETV3 (Homo sapiens, UniProt P41162-2 1-143)
# T13 sequence: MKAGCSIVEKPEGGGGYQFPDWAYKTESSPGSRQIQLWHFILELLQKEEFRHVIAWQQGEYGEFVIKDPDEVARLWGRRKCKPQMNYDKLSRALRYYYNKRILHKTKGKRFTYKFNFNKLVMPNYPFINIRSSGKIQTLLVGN
# In short: as §1
# [19] = target: ETV6 (Homo sapiens, UniProt P41212 1-452)
# ETV6, sequence (P41212 whole entry): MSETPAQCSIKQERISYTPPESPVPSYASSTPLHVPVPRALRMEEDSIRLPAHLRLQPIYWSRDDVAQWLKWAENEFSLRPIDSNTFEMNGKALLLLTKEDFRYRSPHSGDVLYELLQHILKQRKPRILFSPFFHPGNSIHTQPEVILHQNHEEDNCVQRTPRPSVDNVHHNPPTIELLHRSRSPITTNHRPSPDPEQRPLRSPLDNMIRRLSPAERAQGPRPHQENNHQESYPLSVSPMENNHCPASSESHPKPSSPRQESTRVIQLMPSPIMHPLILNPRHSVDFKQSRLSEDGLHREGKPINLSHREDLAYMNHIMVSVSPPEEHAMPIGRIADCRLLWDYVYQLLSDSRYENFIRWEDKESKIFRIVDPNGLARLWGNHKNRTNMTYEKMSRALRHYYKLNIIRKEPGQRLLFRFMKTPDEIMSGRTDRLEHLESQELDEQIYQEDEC
# In short: as §1
sequence,measurement,setting,value
TGGGGT,binding signal,[1],"1.05 fold enrichment (6-mer frequency, TF over GST control)"
same,binding signal,[2],"1.12 fold enrichment (6-mer frequency, TF over GST control)"
same,binding signal,[3],"1.1 fold enrichment (6-mer frequency, TF over GST control)"
same,binding signal,[4],"1.09 fold enrichment (6-mer frequency, TF over GST control)"
same,binding signal,[5],"1.03 fold enrichment (6-mer frequency, TF over GST control)"
same,binding signal,[6],"1.09 fold enrichment (6-mer frequency, TF over GST control)"
same,binding signal,[7],"1.02 fold enrichment (6-mer frequency, TF over GST control)"
same,binding signal,[8],"1.13 fold enrichment (6-mer frequency, TF over GST control)"
same,binding signal,[9],"1.08 fold enrichment (6-mer frequency, TF over GST control)"
same,binding signal,[10],"1.21 fold enrichment (6-mer frequency, TF over GST control)"
same,binding signal,[11],"1.08 fold enrichment (6-mer frequency, TF over GST control)"
same,binding signal,[12],"1.14 fold enrichment (6-mer frequency, TF over GST control)"
same,binding signal,[13],"1.02 fold enrichment (6-mer frequency, TF over GST control)"
same,binding signal,[14],"1.2 fold enrichment (6-mer frequency, TF over GST control)"
same,binding signal,[15],"1.2 fold enrichment (6-mer frequency, TF over GST control)"
same,binding signal,[16],"1.08 fold enrichment (6-mer frequency, TF over GST control)"
same,binding signal,[17],"1.05 fold enrichment (6-mer frequency, TF over GST control)"
same,binding signal,[18],"1.14 fold enrichment (6-mer frequency, TF over GST control)"
same,binding signal,[19],"1.09 fold enrichment (6-mer frequency, TF over GST control)"
